From PubChem BioAssay (EPA / NIEHS)
Several values for one entry are separate records, joined by “and”; a condition that tells them apart may be missing. Identical values can stand only once. Inconclusive results are not listed. The source holds several records for some structures; these can differ, active in one and inactive in another. Activity calls are given as the source filed them. How the source made its calls, unless noted: active means hit-call score of the fitted dose curve at least 0.9, where 1 is the maximum; inactive means score below 0.9.

Legend:
[1] = IUF_NPC4_neurite_length_120hr: Leibniz Research Institute for Environmental Medicine (IUF) 120-hour Neuronal Morphology Assay for Neurite Length (NPC4) (AID 2284302)
Outline: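 Neurite length, the mean in um across TUBB3-stained neurons, is derived by skeletonization of high-content images after 120 h differentiation. Compound exposure, 7 concentrations plus solvent control, ran from plating of hNPC spheres on poly-D-lysine/laminin, with medium half-replaced on day 3.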

[2] = IUF_NPC5_oligodendrocyte_differentiation_120hr: Leibniz Research Institute for Environmental Medicine (IUF) 120-hour Oligodendrocyte Differentiation Assay (NPC5) (AID 2284304; active means hit-call score of the fitted dose curve at least 0.9, where 1 is the maximum;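 further: primary human fetal neural progenitor spheres plated to migrate and differentiate; share of O4-positive cells among Hoechst nuclei found by CNN image analysis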)
Outline: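 Oligodendrocyte differentiation was scored after 120 h as the O4-positive share of Hoechst-stained nuclei across the neurosphere migration area, using a trained convolutional neural network on high-content fluorescence images. Human fetal neural progenitor spheres were dosed from day 0, normalised to DMSO.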

[3] = IUF_NPC4_neurite_area_120hr: Leibniz Research Institute for Environmental Medicine (IUF) 120-hour Neuronal Morphology Assay for Neurite Area (NPC4) (AID 2284305; active means hit-call score of the fitted dose curve at least 0.9, where 1 is the maximum)
Outline: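 Neurite area (pixels, nuclei excluded) of TUBB3-positive neurons from hNPC spheres differentiating 5 days under continuous exposure at 37 C, 5% CO2. High-content imaging; loss of signal versus DMSO control across 7 concentrations.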

[4] = IUF_NPC2-5_cytotoxicity_72hr: Cytotoxicity Assessment at 72 hours in the Leibniz Research Institute for Environmental Medicine (IUF) Neural Progenitor Cell Migration and Differentiation Assay for Cytotoxicity (NPC2-5) (AID 2284306; active means hit-call score of the fitted dose curve at least 0.9, where 1 is the maximum;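 further: LDH release into supernatant measured by resorufin fluorescence marking membrane damage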)
Outline: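 Membrane-integrity cytotoxicity at 72 h, read as LDH-driven resorufin fluorescence in supernatant. hNPC spheres from fetal cortex differentiate on coated plates in N2 medium, 37C, 5% CO2; seven serial compound concentrations plus solvent control (DMSO ≤0.1%).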

[5] = IUF_NPC2-5_cytotoxicity_120hr: Cytotoxicity Assessment at 120 hours in the Leibniz Research Institute for Environmental Medicine (IUF) Neural Progenitor Cell Migration and Differentiation Assay (NPC2-5) (AID 2284307; active means hit-call score of the fitted dose curve at least 0.9, where 1 is the maximum;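 on AC50: LDH released into supernatant as membrane damage marker via resorufin fluorescence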)
Outline: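 Sphere plating starts differentiation and exposure together at day 0. Compound solution is half-replaced on day 3. At 120 h, medium supernatant is taken for an LDH membrane-integrity read based on resazurin reduction to resorufin fluorescence.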

[6] = IUF_NPC2-5_cell_number_120hr: Cell Number Assessment at 120 hours in the Leibniz Research Institute for Environmental Medicine (IUF) Neural Progenitor Cell Migration and Differentiation Assay (NPC2-5) (AID 2284308);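 further: count of Hoechst-stained nuclei in migration zone around plated human neural progenitor spheres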
Outline: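 hNPC spheres, one per well, PDL/laminin, N2 medium, 37C, 5% CO2. Dosing day 0 → half-medium change with fresh compound day 3 → fix 120 h. Readout: Hoechst+ nuclei count, migration area; 7 concentrations plus solvent control.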

[7] = IUF_NPC2-5_viability_120hr: Viability Assessment at 120 hours in the Leibniz Research Institute for Environmental Medicine (IUF) Neural Progenitor Cell Migration and Differentiation Assay (NPC2-5) (AID 2284312)
Outline: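 Alamar blue resorufin fluorescence read after 5 days of differentiation, with compound present from day 0 and replenished at day 3. Primary hNPC spheres on laminin-coated plates, 37C; seven concentrations plus solvent control, fitted against DMSO.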

[8] = IUF_NPC1_cytotoxicity_72hr: Cytotoxicity Assessment at 72 hours in the Leibniz Research Institute for Environmental Medicine (IUF) Neural Progenitor Cell Proliferation Assay (NPC1) (AID 2284332; active means hit-call score of the fitted dose curve at least 0.9, where 1 is the maximum;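 further: rising LDH signal means more cytotoxicity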)
Outline: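 Cytotoxicity by LDH membrane-integrity assay on medium supernatants, fluorescence via resazurin reduction, after 3-day single exposure of primary hNPC spheres at 37C, pH 7.2-7.6 with growth factors. Fitted upward against baseline.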

[9] = read-out: CD69, CD69 (gene 969); assay: BSK_LPS_CD69: BioMAP Diversity Plus: LPS Assay for CD69 Biomarker Activity (AID 2284303); conditions: primary human HUVEC with PBMC
Outline: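 CD69 surface levels were read by ELISA after 24 h chemical treatment of an LPS-stimulated HUVEC plus PBMC co-culture; positive-direction fit against DMSO vehicle.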

[10] = CCTE_Mundy_HCI_iCellGluta_NOG_NeuriteLength: CCTE's Neurite Outgrowth Assay in iCellGluta cells for Neurite Length, Mundy Lab (AID 2284318; active means hit-call score of the fitted dose curve at least 0.9, where 1 is the maximum)
Outline: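 Automated high-content imaging of betaIII-tubulin (Alexa Fluor-488) and Hoechst-stained cells gave neurite length, normalized to the DMSO baseline.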

[11] = CCTE_Deisenroth_5AR_NBTE_donor: CCTE's 5alpha-reductase NanoBRET Target Engagement Assay […], Deisenroth Lab (AID 2284319); conditions: actives raise or lower the signal
Outline: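 In this secondary endpoint, donor luminescence from SRD5A2-NanoLuc in transfected HEK293T flags artifacts. Test chemical (10 nM - 29.9 uM) is present five hours, tracer the last two; mock-tracer wells run plate-matched; data fitted bidirectionally against DMSO.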

[12] = CCTE_Deisenroth_5AR_NBTE_acceptor: CCTE's 5alpha-reductase NanoBRET Target Engagement Assay - Autofluorescence Screen, Deisenroth Lab (AID 2284321); conditions: actives raise or lower the signal;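 further: compound fluorescence in the acceptor channel under 460 nm excitation flags autofluorescence artifacts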
Outline: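 Acceptor fluorescence intensity was read as an artifact-detection endpoint. Test chemicals at an assumed nominal 100 uM were excited at 460 nm across three independent runs. Activity was fitted bidirectionally against DMSO.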

[13] = system: SRD5A2 (gene 6716); assay: CCTE_Deisenroth_5AR_NBTE_ratio: CCTE's 5alpha-reductase NanoBRET Target Engagement Assay - Ratio, Deisenroth Lab (AID 2284322); conditions: actives raise or lower the signal
Outline: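 HEK293T cells transiently expressing an SRD5A2-NanoLuc fusion (20 h post-transfection) were exposed to test chemical (10 nM - 29.9 uM, 8 points) for 3 h, then testosterone tracer for a further 2 h. Acceptor/donor BRET ratio was fitted bidirectionally against DMSO baseline.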

[14] = system: IYD (gene 389434); assay: CCTE_GLTED_hIYD: CCTE's human Iodotyrosine Deiodinase (xIYD) Inhibition Assay, Great Lakes Toxicology and Ecology Division (GLTED) Lab (AID 2284317; active means hit-call score of the fitted dose curve at least 0.9, where 1 is the maximum;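 further: cell-free human IYD enzyme made in baculovirus insect cells; iodide freed from monoiodotyrosine measured by cerium arsenite color change at 420 nm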)
Outline: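 In the IYD assay, iodide released from MIT by insect-cell-expressed human enzyme was quantified after 3 h via Sandell-Kolthoff rate at 420 nm, with plate-wise normalization to MNT and solvent controls.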

[15] = system: Brachyury (BRA) Protein Expression, Deisenroth Lab, TBXT (gene 6862); assay: CCTE_Deisenroth_DEVTOX-GLR_legacy_Bra: (Legacy) CCTE's DevTox GLR-Endo Assay Evaluation of Brachyury (BRA) Protein Expression, Deisenroth Lab (AID 2284329)
Outline: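 Percent Bra-positive cells, scored by high-content imaging against a threshold of 5x BMAD over the undifferentiated control median, with the 0.2% DMSO median subtracted. RUES2-GLR cultures were dosed twice at 24 h intervals across a 48 h differentiation, at 1 nM–200 uM in ten steps, with n=4 replicates.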

[16] = CCTE_Deisenroth_DEVTOX-GLR_legacy_CellCount: (Legacy) Viability Assessment in CCTE's DevTox GLR-Endo Assay, Deisenroth Lab (AID 2284331); conditions: actives raise or lower the signal
Outline: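 Seed RUES2-GLR 24 h; differentiate 48 h, dosing at 0 and 24 h; fix, stain nuclei; image 5 fields/well; count nuclei. Conc. 1 nM - 200 uM, single technical replicate, n=4 experiments; bidirectional fit vs 0.2% DMSO.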

O=S1OC[C@@H]2[C@H](CO1)[C@]1(Cl)C(Cl)=C(Cl)[C@@]2(Cl)C1(Cl)Cl (some centres not stated)
outcome [1]: inactive | AC50 [2]: 0.789 µM (active) | outcome [3]: inactive | outcome [4]: inactive | outcome [5]: inactive | outcome [6]: inactive | outcome [7]: inactive | outcome [8]: inactive

OCCCCO
outcome [9]: inactive

Cc1cc(C(F)(C(F)(F)F)C(F)(F)F)ccc1NC(=O)c1cccc(I)c1C(=O)NC(C)(C)CS(C)(=O)=O
outcome [1]: inactive | AC50 [2]: 4.22 µM (active) | outcome [3]: inactive | outcome [4]: inactive | AC50 [5]: 1.5 µM (active) | outcome [6]: inactive | outcome [7]: inactive | outcome [10]: inactive | outcome [8]: inactive

CCC[CH2][Sn]([Cl])([Cl])[CH2]CCC
AC50 [11]: 4.46 µM (active) | AC50 [12]: 5.59 µM (active) | AC50 [13]: 13 µM (active)

CCOP(=S)(OCC)O/N=C(\C#N)c1ccccc1
outcome [11]: inactive | outcome [12]: inactive | AC50 [13]: 20.1 µM (active)

Nc1ccc(N)cc1
outcome [14]: inactive

NC(=O)c1ccc(N)nc1
AC50 [15]: 24.1 µM (active) | AC50 [16]: 30.6 µM (active)

O=C(Nc1ccc(Br)cc1)c1cc(Br)cc(Br)c1O
AC50 [14]: 118 µM (active) and 100 µM (active) | outcome [14]: inactive

O=C(CCl)Nc1ccccc1
outcome [14]: inactive

N#CCCC(Br)(C#N)CBr (configuration not stated)
AC50 [11]: 62.1 µM (active) | AC50 [12]: 54.4 µM (active) | AC50 [13]: 69.9 µM (active)

O=S1(=O)OC(c2cc(Br)c(O)c(Br)c2)(c2cc(Br)c(O)c(Br)c2)c2ccccc21
AC50 [14]: 117 µM (active) | outcome [11]: inactive | outcome [12]: inactive | AC50 [13]: 4.66 µM (active)

CC1(C)[C@H](C(=O)O[C@H](C#N)c2cccc(Oc3ccccc3)c2)[C@@H]1/C=C(\Cl)C(F)(F)F
outcome [1]: inactive | AC50 [2]: 0.983 µM (active) | outcome [3]: inactive | outcome [4]: inactive | outcome [5]: inactive | AC50 [6]: 0.586 µM (active) | outcome [7]: inactive | outcome [10]: inactive | outcome [8]: inactive

CCCCCCCCCCCCc1cccc(S(=O)(=O)O)c1
AC50 [14]: 89.9 µM (active)

CC(=Cc1ccccc1)[N+](=O)[O-]
outcome [11]: inactive | outcome [12]: inactive | outcome [13]: inactive

Oc1cc(Cl)c(Cl)cc1Cl
outcome [14]: inactive

O=c1nc(O)n(Cl)c(=O)n1Cl
outcome [11]: inactive | outcome [12]: inactive | outcome [13]: inactive

Cc1ccccc1OP(=O)(Oc1ccccc1C)Oc1ccccc1C
outcome [1]: inactive | AC50 [2]: 6.47 µM (active) | outcome [3]: inactive | outcome [4]: inactive | outcome [6]: inactive | outcome [7]: inactive | AC50 [10]: 8.67 µM (active)

O=C(Cc1ccccc1)OCCc1ccccc1
outcome [9]: inactive
